In PubChem BioAssay (NCATS):
Where “and” joins values, the source holds several entries; their conditions need not be identical. Equal entries are not always repeated. Records with an inconclusive call do not appear. Calls of active or inactive are those of the source. The call rests on the fitted dose curve; in most records, active means well fitted cell-killing curve with a large enough effect; inconclusive means small, poorly fitted or top-dose-only effect, or effect the other way; inactive means no such curve, though single readings can be large or run the other way.

Test: qHTS of pediatric cancer cell lines to identify multiple opportunities for drug repurposing: Confirmatory screen for RD cells (AID 1347124);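 further: cells exposed to compound for 48 h before viability readout; nearly all actives have a fitted effect of over 65% in size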
Details: RD rhabdomyosarcoma cell viability; series mostly up to 45.9 µM; activity change, negative = cytotoxic: at the top concentration
In short: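 Viability after 48 h compound treatment at 37C, 500-1,000 cells/well, read as ATP luminescence with CellTiter-Glo. Primary screens used 11-point (MIPE, 0.78 nM-46 µM) or 8-point (NPC, 0.59 nM-46 µM) final concentrations; follow-up screens used 11-point dilutions.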
On the % scale 0 is the no-effect control and ±100 the full control effect; potency means the concentration at half of the fitted maximal effect.

Compound	activity change, negative = cytotoxic	Potency
Cc1ccc(Nc2nccc(N(C)c3ccc4c(C)n(C)nc4c3)n2)cc1S(N)(=O)=O	-1.95% (inactive)	
CN(C)c1ccc2nc3ccc(=[N+](C)C)cc-3sc2c1		14.7 µM (active)
CS(=O)(=O)OCCCCOS(C)(=O)=O	13.3% (inactive)	
Cc1ccc(NC(=O)c2ccc(CN3CCN(C)CC3)cc2)cc1Nc1nccc(-c2cccnc2)n1	13.5% (inactive)	
Nc1ccn([C@@H]2O[C@H](CO)[C@@H](O)C2O)c(=O)n1 (stereo partly drawn)	18.1% (inactive)	
CC1(C)C(=O)N(CCN2CCC(C(=O)c3ccc(F)cc3)CC2)c2ccccc21	10.5% (inactive)	
CN(C)c1ccc(O)c2c1C[C@H]1C[C@H]3[C@H](N(C)C)C(=O)C(C(N)=O)=C(O)[C@@]3(O)C(=O)C1=C2O	7.47% (inactive)	
O=C(NCC1CCCCN1)c1cc(OCC(F)(F)F)ccc1OCC(F)(F)F (stereo not drawn)	25.6% (inactive)	
C=C(c1ccc(C(=O)O)cc1)c1cc2c(cc1C)C(C)(C)CCC2(C)C	10.6% (inactive)	
CCCCc1ccc2nc(NC(=O)OC)[nH]c2c1		0.369 µM (active)
Oc1ccc(-c2nc(-c3ccc(F)cc3)c(-c3ccncc3)[nH]2)cc1	-13.7% (inactive)	
CCCOc1ccc2nc(NC(=O)OC)[nH]c2c1		1.65 µM (active)
Cc1nc(Nc2ncc(C(=O)Nc3c(C)cccc3Cl)s2)cc(N2CCN(CCO)CC2)n1	10.6% (inactive)	
C[C@]12CCC(=O)C=C1CC[C@@H]1[C@H]2[C@@H](O)C[C@@]2(C)[C@H]1CC[C@]2(O)C(=O)CO	2.55% (inactive)	
CCc1nc(N)nc(N)c1-c1ccc(Cl)cc1		9.27 µM (active)
Nc1ncn([C@H]2C[C@H](O)[C@@H](CO)O2)c(=O)n1	12.3% (inactive)	
CCN(CC)C(=S)SSC(=S)N(CC)CC		4.65 µM (active)
c1cnc2cc3c(cc2n1)C1CNCC3C1	8.12% (inactive)	
O=C1c2c(O)cc(O)cc2OC(c2ccc(O)c(O)c2)C1O (stereo not drawn)	14.1% (inactive)	
CCN(CC)CCOc1ccc(Nc2ncc3cc(-c4c(Cl)cccc4Cl)c(=O)n(C)c3n2)cc1		2.33 µM (active)
CC[C@]1(O)C[C@H]2CN(CCc3c([nH]c4ccccc34)[C@@](C(=O)OC)(c3cc4c(cc3OC)N(C=O)[C@H]3[C@@](O)(C(=O)OC)[C@H](OC(C)=O)[C@]5(CC)C=CCN6CC[C@]43[C@@H]65)C2)C1		52.2 nM (active) and 147 nM (active)
CCN(CCO)CCCC(C)Nc1ccnc2cc(Cl)ccc12 (stereo not drawn)	3.4% (inactive)	
O=C(CCc1ccc(O)cc1)c1c(O)cc(O)cc1O	5.17% (inactive)	
Nc1nc(OCc2ccccc2)c2[nH]cnc2n1	-0.745% (inactive)	
CCOc1cc(CC(=O)N[C@@H](CC(C)C)c2ccccc2N2CCCCC2)ccc1C(=O)O	14.1% (inactive)	
Cc1c(C(=O)NN2CCCCC2)nn(-c2ccc(Cl)cc2Cl)c1-c1ccc(Cl)cc1	-17.7% (inactive)	
CC(C)C[C@H](NC(=O)[C@H](Cc1ccccc1)NC(=O)c1cnccn1)B(O)O		0.0414 µM (active)
COc1cc(C(C)=O)ccc1OCCCN1CCC(c2noc3cc(F)ccc23)CC1	4.94% (inactive)	
